Sampled rows, rich in hits. Any-hit rate of the full collection: about 5.4%.
FXN GAA850 act: frataxin GAA850 promoter activation; HEK293 lucGAA850 FXN promoter luciferase reporter, 24 h; percent of 10 µM SAHA response; activation, % at 6 µM; hit rate 0.56% among 360,000; AID 540364;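 active = activation above the average of all compounds screened plus 3 SD, cutoff fixed separately per campaign, cut at about 7.5% in these data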
AHR act: activates the human aryl hydrocarbon receptor; AHR-responsive luciferase reporter cells, luminescence; activation, % at 5 µM; hit rate 2.5% among 320,000; P35869; in the data active = activation above about 47%
Target sequence (P35869 whole entry, looked up): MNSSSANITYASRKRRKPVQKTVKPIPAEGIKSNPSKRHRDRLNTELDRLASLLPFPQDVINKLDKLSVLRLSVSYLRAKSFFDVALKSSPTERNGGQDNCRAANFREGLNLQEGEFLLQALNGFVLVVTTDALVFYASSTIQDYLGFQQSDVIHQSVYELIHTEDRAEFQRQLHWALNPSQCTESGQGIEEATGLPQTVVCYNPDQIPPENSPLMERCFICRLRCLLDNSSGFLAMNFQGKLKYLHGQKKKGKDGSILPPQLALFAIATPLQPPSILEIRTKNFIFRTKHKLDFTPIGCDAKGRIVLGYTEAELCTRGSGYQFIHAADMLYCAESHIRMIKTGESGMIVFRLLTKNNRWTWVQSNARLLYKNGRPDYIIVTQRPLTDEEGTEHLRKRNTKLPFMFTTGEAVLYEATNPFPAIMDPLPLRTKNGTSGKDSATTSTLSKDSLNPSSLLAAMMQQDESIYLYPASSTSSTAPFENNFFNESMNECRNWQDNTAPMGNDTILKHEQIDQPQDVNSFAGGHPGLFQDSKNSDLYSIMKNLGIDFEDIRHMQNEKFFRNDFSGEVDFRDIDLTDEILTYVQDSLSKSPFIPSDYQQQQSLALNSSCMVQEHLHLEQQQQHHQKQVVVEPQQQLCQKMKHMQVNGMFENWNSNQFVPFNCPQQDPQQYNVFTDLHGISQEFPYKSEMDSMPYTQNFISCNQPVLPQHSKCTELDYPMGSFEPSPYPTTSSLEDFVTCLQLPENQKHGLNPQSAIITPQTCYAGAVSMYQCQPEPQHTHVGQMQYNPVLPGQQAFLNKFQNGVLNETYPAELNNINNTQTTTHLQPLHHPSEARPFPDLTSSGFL
DAX1 inh: inhibits human nuclear receptor DAX1 | P51843 | HEK293 Gal4-DAX1 luciferase reporter, luminescence | inhibition, % at 6.75 µM | hit rate 0.99% among 340,000 | AID 504766;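 active = inhibition above the mean over all tested compounds plus 3 SD, cut at about 4.2% in these data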;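 also: inhibition shows as a rise in luminescence from relieved DAX1 repression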
HSF1 activator: increases HSF-1 driven luciferase reporter signal; activation, % at 9 µM; hit rate 1.7% among 300,000; NIH3T3-HGL HSF-1 luciferase reporter, MG132, 8 h; 100% = twice DMSO control signal; AID 504408;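 active = mean replicate activation of at least 50% with a set share of replicates each reaching 50%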
HSF1 inh: HSF1 inhibition; activity change, negative = inhibition, % at 7.5 µM (by protocol); hit rate 0.77% among 300,000; NIH3T3-HGL HSE-luciferase, MG132-induced, luminescence 8 h; active compounds read low;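 active = more than half of replicate wells show activity change below -50%, luminescence cut by over half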;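 also: luciferase reports HSF-1 transcriptional activity via heat shock element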
Hits are given with their value; - = inactive; . = no result given.

SMILES | FXN GAA850 act | AHR act | DAX1 inh | HSF1 activator | HSF1 inh
CCn1c(/C=C/c2cc[n+](C)cc2)nc2ccccc21 | - | - | 4.2 | - | -
Brc1cccc(Nc2nc(-c3cccnc3)cs2)c1 | - | 69.8 | - | - | -
Cc1ccc2nc(-c3cccc(S(=O)(=O)N(C)C)c3)cn2c1 | - | - | - | - | -
CC(=O)N1CCCC(C)(C(=O)Nc2ccc3oc(C)nc3c2)C1 (stereo not given) | - | . | . | . | .
CCCCCOc1ccc(N2C(=O)CC(N(O)c3ccccc3)C2=O)cc1 (stereo not given) | - | - | - | - | -
CCOc1ccc(S(=O)(=O)N2CCCC(C(=O)Nc3cc(C)cc(C)c3)C2)cc1 (stereo not given) | - | - | - | - | -
Cc1cccc(N(C(=O)Cc2cccs2)C(C(=O)NC2CCCC2)c2ccncc2)c1 (stereo not given) | - | - | - | - | -
Cc1ccc(-c2nc3cc(N)ccc3o2)cc1 | - | 72.8 | - | - | -
Nc1nc(CSc2n[nH]c(-c3ccccc3)n2)nc(Nc2ccccc2)n1 | - | - | - | - | -
CCCCN1C[C@H](Cc2ccccc2)[C@@H](CC(=O)NC)C1=O | - | . | - | . | .
CCCn1cnc2cc(NCc3ccccc3O)ccc21 | - | - | - | - | -
Fc1ccccc1/C=N/NC(=S)Nc1ccc(Cl)cc1Cl | - | 77 | - | - | -
Cc1nc(NC(=S)NC(=O)COc2ccc(Cl)cc2)ccc1Br | - | - | 6.0 | - | -
CCN(CC)C(=O)Sc1cccc2cccnc12 | - | - | - | - | -
O=C(NNc1nc(=O)c2cccnc2s1)c1ccccc1O | - | 49 | - | - | -
CN(C(=O)c1ccc2c(c1)S(=O)(=O)N=C1CCCCCN12)c1ccccc1 | - | - | - | - | -
CCOC(=O)n1c(SCC(N)=O)nc2ccccc21 | - | - | - | - | -65.4
Clc1ncnc2scc(-c3ccc(Br)cc3)c12 | - | - | - | - | -
CN(C)C(CNC(=O)CCC(=O)c1ccc(Br)cc1)c1ccccc1 (stereo not given) | - | - | - | 63 | -
Cc1ccc(C#N)c(SCc2cc3c(cc2Cl)OCO3)n1 | - | 50.9 | - | - | -
Cc1ccc(CNC(=O)[C@H](C)N2C(=O)N3CCc4c([nH]c5ccccc45)[C@@]3(C)C2=O)cc1 | - | - | - | 97 | -
CS(=O)(=O)Nc1ccc(-c2ccc(/C=C3\SC(N)=NC3=O)o2)cc1 | - | 58 | - | - | -
CCCCC(=O)Nc1ccc(NC(=O)c2ccc3c(c2)OCO3)cc1OC | - | - | - | - | -
CC1CN(C(=O)Nc2cccc(Cl)c2)C2(CCCCCC2)O1 (stereo not given) | - | - | - | - | -
COc1ccc(-c2sc3ccc(N4CCOCC4)cc3c2C#CC(C)(C)O)cc1 | - | 48.8 | - | . | .
SMILES | FXN GAA850 act | AHR act | DAX1 inh | HSF1 activator | HSF1 inh
CCOc1ccc(CC(=O)Nc2nccs2)cc1OCC | - | - | - | - | -
Cc1ccc(CS(=O)Cc2ccc(C(=O)N3CCN(c4ccccn4)CC3)o2)cc1 (stereo not given) | - | - | - | - | -
CC(C)=CCc1c(O)cc2c(=O)c3ccc(O)cc3oc2c1O | - | 62 | - | - | -
Cc1c(C#N)c(NC(=O)CCl)n(Cc2ccccc2)c1C | - | - | - | 57.1 | -
CNC(=O)c1c(NC(=O)CCS(=O)(=O)c2ccc(C)cc2)sc2c1CCN(C(=O)OC)C2 | - | - | - | - | -
COc1ccc(S(=O)(=O)N2CCCC(C(F)(F)F)C2)cc1 (stereo not given) | - | - | - | - | -
O=C(O)COn1c(-c2ccc(Cl)cc2)nc2ccc(Cl)cc21 | - | 67 | - | 92 | -
O=C(COc1ccccc1/C=C1\SC(=O)NC1=O)Nc1ccccc1 | - | 56.9 | - | - | -
CC(=O)Nc1ccc(NC(=O)c2cc(=O)c3ccccc3o2)cc1 | - | - | - | - | -
Cn1c(=O)c2c(ncn2CC(=O)OCC(=O)Nc2cccc(C#N)c2)n(C)c1=O | - | . | - | . | .
O=C(C#Cc1ccccc1)c1ccccc1 | 9.3 | . | - | . | .
CCN(CC)CCN1CCn2c3c(c4cc(C)ccc42)CCCC31 (stereo not given) | - | - | - | - | -
NC(=O)C1CCN(C(=O)c2ccc3nc(N4CCCCC4)sc3c2)CC1 | - | - | 5.2 | - | -
CN1CCN(c2ccccc2NC(=O)c2ccc(-c3ccc(Br)cc3)o2)CC1 | - | - | - | - | -
Cn1c(N)c(C(=O)Nc2ccc(-c3ccccc3)cc2)sc1=S | - | - | - | - | -52
CC1(C(=O)Nc2cccc(C(F)(F)F)c2)Cc2c(-c3ccc4c(c3)OCO4)ccnc2O1 (stereo not given) | - | . | . | . | .
Cc1ccc(C(=O)Nc2cccc(C(=O)N/N=C/c3ccc(O)cc3)c2)cc1 | - | 56.0 | - | - | -
COCCn1nnnc1CN(Cc1ccco1)Cc1cc2cc3c(cc2[nH]c1=O)OCO3 | - | 71.9 | - | - | -
Cc1ccc(CNc2ccc3c(c2)ncn3C(C)C)cc1 | - | - | 6.2 | - | -
CCOC(=O)C1=CNS(=O)(=O)NC1c1ccc(Br)cc1F (stereo not given) | - | . | - | . | .
COc1ccc(NC(=O)c2cc(-c3cc(F)ccc3OCC3CCCO3)n[nH]2)cc1OC (stereo not given) | - | . | . | . | .
O=C(/C=C/c1ccccc1)NC(=S)Nc1ncccn1 | - | - | - | - | -
Cc1ccc(C)c(OCCC(=O)N(C)CC(=O)Nc2c(C)cccc2C)c1 | - | - | - | . | .
CCC(NC(=S)NCc1ccc(F)cc1)c1ccccc1 (stereo not given) | - | - | - | - | -
CC(C)N1CCN(S(=O)(=O)c2ccccc2)c2ccccc21 | - | . | - | . | .
SMILES | FXN GAA850 act | AHR act | DAX1 inh | HSF1 activator | HSF1 inh
Cc1ccc2c(c1)C(=O)C(=O)N2Cc1ccc(Cl)cc1 | - | - | - | . | .
CC(Sc1nc2c(c(=O)[nH]1)CCCC2)C(=O)Nc1ccccc1C#N (stereo not given) | - | - | - | - | -
COc1ccc(OC)c(Nc2nc(-c3sc(NC(=O)CC(C)C)nc3C)cs2)c1 | - | 73 | - | - | -
CN(C)c1cc(-c2ccc(Cl)cc2)oc(=O)c1Cl | - | 56.2 | - | - | -
Cc1ccc(C(=O)Nc2cccc(NC(=O)c3ccc(C)c([N+](=O)[O-])c3)n2)cc1[N+](=O)[O-] | - | - | - | - | -
CCOC(=O)c1csc(NC(=O)CCS(=O)(=O)c2ccc(Cl)cc2)n1 | - | . | - | . | .
CCn1c(S(=O)(=O)O)nc2ccccc21 | - | - | - | - | -69
O=C(COC(=O)CCC(=O)c1ccc(F)cc1)Nc1ccc2[nH]c(=O)[nH]c2c1 | - | - | - | - | -
Cn1c(=O)c2c(-c3ccc(OC(F)F)cc3)cc(-c3ccccc3)nc2n(C)c1=O | . | - | . | - | -
COc1ccc(NC(=O)c2oc3ccccc3c2NC(=O)C2CCCO2)cc1OC (stereo not given) | - | - | - | - | -
Cc1ccc(S(=O)(=O)N2CCOCC2)cc1N/N=C(\C#N)c1nc2ccccc2[nH]1 | - | 59 | - | - | -
O=C(c1ccccc1)C1CCN(C(=O)C2CCC(=O)N(Cc3ccccc3F)C2)CC1 (stereo not given) | - | - | - | - | -
Cc1oc(-c2ccccc2F)nc1CN1CCC(C(=O)NC2CCCCCCC2)CC1 | - | . | - | 57 | -
CCn1c(=O)c([N+](=O)[O-])c(Cl)c2ccccc21 | - | - | - | 313.1 | -
CN(C(=O)CSc1nc2ccccc2n1C)C1CCS(=O)(=O)C1 (stereo not given) | - | - | - | . | .
